From paper PMC10163288
Only a sample is shown. How many sequences the whole screen found active is unknown.

B1: il10ra_site1_normal_mot_HHH_b2_00984_000000042_0001_1_20_H_._HHH_b2_02613_af2_0001_0000700025_0000001_0 (protein)
chain: SSSSSTEEEIEELIKKAEEAAENGDPRKAFELLAEASRYALELGDAELLQEIWELIKKLNSSSSS
B2: il10ra_site1_sap_23_mot_HHH_b1_03574_000000194_0001_1_18_H_._HHH_b1_05868_0001_0000200012_0000002_0_0001 (protein)
chain: SSSSSDRDELYELIEEALELLARGNPEEAERVLEEARELAEELGNRVFLVVIRFLLKDIKSSSSS
B3: il10ra_site1_normal_mot_HHH_b1_05056_000000217_0001_1_20_H_._HHH_b2_04285_0001_0000100002_0000001_0 (protein)
chain: SSSSDLEEEIERLEEELREARERGDKELALQLLLRLLRLAYETRDEELLRELWEIVRKLFSSSSS
B4: il10ra_site1_normal_mot_HHH_b1_04693_000000238_0001_19_36_H_._HHH_b2_06085_af2_0001_0000700026_0000002_0 (protein)
chain: SSSSSDQELYELIRELIELLLEGDEEEIERLEEEIEKLAKELNNRVLLFVARAARRLQEKSSSSS
B5: il10ra_site1_sap_20_mot_HHH_b1_08622_000000192_0001_23_40_H_._HHH_b2_06485_0001_0000100001_0000003_0_0001_af2pred_0001 (protein)
chain: SSSSSEFEEAIKAARESIEHALRLGDDEKVEQALRLLERLARDANDEEAEKFIEEVEELLSSSSS
B6: il10ra_site1_sap_11_mot_HHH_b1_00456_000000263_0001_1_17_H_._HHH_b2_06141_0001_0000200005_0000001_0_0001_af2pred_0001 (protein)
chain: SSSSDIAERLVELALEAARLAAERGDPEAVRRALEQAEHLAKLNNNPELEEEVKELEEELSSSSS
B7: il10ra_site1_sap_15_mot_HHH_b1_00814_af2_000000078_0001_43_57_H_._HHH_b2_00250_af2_0001_0000100010_0000001_0_0001_af2pred_0001 (protein)
chain: SSSSSRSAEEAIRRLLRAAKQLEDEERLKLAIRDALAAAEFLGNEELVEELRKILEELRSSSSSS
B8: il10ra_site1_sap_28_mot_HHH_b2_01776_000000118_0001_38_52_H_._HHH_b1_02755_0001_0000100001_0000001_0_0001_af2pred_0001 (protein)
chain: SSSSDEELLEHLLRALKQVVELGDEERAKLTIKFIKRLAELHNDEEVEKRLRELEELVEELSSSS
B9: il10ra_site1_normal_mot_HHH_b1_02809_af2_000000277_0001_40_57_H_._HHH_b1_00768_af2_0001_0000200008_0000001_0 (protein)
chain: SSSSSSDANETAARLIRAAYRGDEELFEELREELEELIERYGDPRLRLALQFAEALFRELSSSSS
B10: il10ra_site1_sap_22_mot_HHH_b1_00169_000000276_0001_1_18_H_._HHH_b1_00842_0001_0000200007_0000001_0_0001 (protein)
chain: SSSSDEEREELYEILEEVIKLASEGDEEEFEELVREAEELAKELGNWVVRHVLELLRRDLSSSSS

What follows are binders tested against il10ra, Q13651 (assay: yeast display titration).
Chain of il10ra, Q13651 (Q13651 whole entry): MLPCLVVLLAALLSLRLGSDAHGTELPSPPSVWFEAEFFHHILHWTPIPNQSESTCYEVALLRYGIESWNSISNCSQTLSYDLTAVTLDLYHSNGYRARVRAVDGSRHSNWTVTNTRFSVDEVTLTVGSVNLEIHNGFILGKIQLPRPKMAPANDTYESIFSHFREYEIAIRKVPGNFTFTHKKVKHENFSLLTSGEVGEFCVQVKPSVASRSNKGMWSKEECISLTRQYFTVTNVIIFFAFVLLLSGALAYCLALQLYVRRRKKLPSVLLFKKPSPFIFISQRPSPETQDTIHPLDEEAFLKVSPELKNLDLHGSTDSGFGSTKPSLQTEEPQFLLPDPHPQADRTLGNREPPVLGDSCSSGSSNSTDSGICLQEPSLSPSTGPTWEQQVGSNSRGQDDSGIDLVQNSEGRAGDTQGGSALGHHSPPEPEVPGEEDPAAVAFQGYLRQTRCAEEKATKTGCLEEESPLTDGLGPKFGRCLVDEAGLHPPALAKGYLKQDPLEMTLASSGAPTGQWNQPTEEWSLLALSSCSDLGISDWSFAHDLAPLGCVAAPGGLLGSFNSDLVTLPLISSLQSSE

Apparent Kd, inactive:
B1 no binding seen
B2 no binding seen
B3 no binding seen
B4 no binding seen
B5 no binding seen
B6 no binding seen
B7 no binding seen
B8 no binding seen
B9 no binding seen
B10 no binding seen
